# mHTT-CaM PPI inh: inhibitors of human mutant huntingtin-calmodulin interaction | P42858 | AlphaScreen His-mHTT/GST-CaM binding, luminescence | inhibition, % at 15 µM | 190,000 tested, 3.6% active | AID 1671202;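 note: 0% = both proteins with DMSO and 100% = one protein alone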
# Pf apPOL block: Pf-apPOL DNA polymerase inhibition | Recombinant Pf-apPOL, molecular beacon fluorescence, 1.5 h | inhibition, % at 10 µM | 210,000 tested, 0.25% active | AID 1794808
# The depositor's hits bear a star; x = no result given. Most compounds without a hit are left out; they make up all but 3.6% or so of the library. Cut-off read from the data, not from the text of the source: active = inhibition above about 50%; inactive = the rest.
SMILES,mHTT-CaM PPI inh,Pf apPOL block
CCCC(=O)NC(c1ccccc1OC)c1cc(Cl)c2cccnc2c1O (stereo not drawn),51.0*,-11.5
CC1(C(=O)NCc2ccc(F)cc2)CCCN(S(=O)(=O)c2ccccc2Cl)C1 (stereo not drawn),1.0,1.5
COCCNC(=O)C1CCN(Cc2cc3ccccc3n2Cc2cccc(F)c2)CC1,63.0*,-2.9
O=[N+]([O-])c1ccc(O)c(/C=C/c2ccc3cccc(O)c3n2)c1,59.9*,2.6
O=S(=O)(c1ccccc1)c1nc(Cc2ccccc2)oc1N1CCCCCC1,23.0,68.0*
CC(=O)NCc1csc(C2CCCN(S(=O)(=O)c3cccc(Cl)c3C)C2)n1 (stereo not drawn),26.4,-5.3
O=C(c1ccc(Cl)cc1)N1N=C(c2ccccc2)CC1(O)C(F)(F)F (stereo not drawn),54.0*,-10.4
Cc1ccc(Nc2cc(C)nc(-c3ccccc3O)n2)cc1,-18.0,-5.2
CCC1=NN(C(=O)COc2ccc(Cl)c(C)c2)C(O)(C(F)(F)F)C1 (stereo not drawn),94.0*,-16.1
CCCN1C(=O)/C(=C2/SC(=N)NC2=O)c2cc(Br)ccc21,5.0,-1.2
CCCNC(=O)c1cncc(-c2ccc(F)cc2F)c1,12.4,62.2*
O=C1CCC=C1CSc1ccccc1,-7.5,x
O=C(NCc1cc(-c2ccco2)on1)c1ccc(=O)oc1,13.7,63.0*
Cc1ccc(C)c(NC(=O)N2CCC3(CC2)Nc2cc(F)ccc2-n2cccc23)c1,31.2,-5.9
CCOc1ccc(N2C(=O)CS/C2=C(\C(Cl)=C(Cl)Cl)[N+](=O)[O-])cc1,57.0*,-9.6
O=C(CSc1ccccn1)Nc1nc(-c2ccccc2)cs1,-18.0,-6.7
CC1(C)Nc2ccccc2-c2c1ssc2=S,40.1,x
Cc1cc(F)c(F)c(C(=O)n2ccnc2)c1Cl,-6.0,0.9
COc1ccc(F)cc1-c1cncc(C(=O)NC2CC2)c1,-1.1,-3.2
Cc1ccc(-c2csc(Nc3ccccc3)n2)cc1,61.1*,-0.3
COc1ccc(C(=O)Oc2cc(C)[nH]c(=O)c2[N+](=O)[O-])cc1,97.0*,2.5
CCc1ccc(CNC(=O)c2ccc3ncnc(N4CCCC4)c3c2)cc1,-3.9,-9.0
COc1ccc(NCC2CCCCC2)cc1,73.4*,-0.5
O=C1Nc2ccccc2C1=Nc1ccc(C(=O)O)cc1,1.0,-0.4
O=C(c1cc2nc(-c3cccs3)cc(C(F)(F)Cl)n2n1)N1CCOCC1,4.0,-5.1
SMILES,mHTT-CaM PPI inh,Pf apPOL block
CN(C)c1ccc(Nc2cccc3nccnc23)cc1,61.2*,-8.4
Cc1ccc2[nH]cc(CCN3CC(C(=O)Nc4ccc5c(c4)OCO5)CC3=O)c2c1 (stereo not drawn),34.6,-0.5
Cc1ccc(NC(=O)Cc2nc(-c3ccccc3)n[nH]2)cc1F,-3.5,-5.9
COc1ccc(Oc2cncnc2-c2ccc(OCc3ccccc3)cc2O)cc1,-0.5,3.5
CC1C(=O)C(C)C(c2ccc(F)cc2)NC1c1ccc(F)cc1 (stereo not drawn),-21.0,-101.2
CCSc1c(C(=O)Nc2cccc([N+](=O)[O-])c2)ccc2c1C(=O)c1ccccc1C2=O,7.0,-1.6
N#CC1=C(N)Oc2cc(N)ccc2C1c1cc(Br)cs1 (stereo not drawn),12.9,-1.6
CCCc1c(C)nc2c(C(=O)NCc3ccc(C)cc3)c[nH]n2c1=O,21.0,9.7
COc1ccc(C=CC(=O)Oc2cc(C)[nH]c(=O)c2[N+](=O)[O-])cc1OC,90.9*,6.2
O=C(NCCc1ccccc1)C1CCN(c2nccn3nc(-c4cccs4)cc23)CC1,40.4,5.0
Nc1c(Br)c(Br)c(N)c2c1C(=O)c1ccccc1C2=O,27.0,-1.8
CC(C)(C)c1cc(CCC(=O)NNC(=O)c2ccco2)cc(C(C)(C)C)c1O,6.6,1.2
Cn1cc2c3c(cccc31)CN(C(=O)c1ccc(Br)cc1)CC2,54.3*,-4.7
CN1C(=O)CCC2(CNC(=O)c3cc(F)ccc3Cl)CCCC12 (stereo not drawn),-17.0,-5.3
O=C(CC(c1ccccc1)S(=O)(=O)c1ccccc1)c1ccccc1 (stereo not drawn),-15.3,-7.0
Cn1c(=O)c([N+](=O)[O-])c(NCc2ccccc2)c2ccccc21,-1.0,1.3
Cc1cc(C)c2nc(C)cc(NC(=O)c3ccccn3)c2c1,-11.1,-0.6
CCCCC(=O)Oc1cc(C)[nH]c(=O)c1[N+](=O)[O-],-4.2,2.5
COc1ccc2[nH]cc(CCN3CC(C(=O)Nc4ccc(Cl)cc4)CC3=O)c2c1 (stereo not drawn),40.1,-2.8
O=C(c1cn2c(n1)CSCC2)N1CCC(Cc2ccccc2)CC1,57.3*,0.6
CC1=NOC(=O)/C1=C/c1ccc(OCc2ccccc2F)c(Cl)c1,2.0,-8.6
Cc1ccc(S(=O)(=O)N(C)CC(=O)Nc2c(C)cc(C)cc2C)cc1,-2.3,-2.6
